Here are results for 25 compounds from ChEMBL document CHEMBL3433997, “St. Jude Leishmania screening dataset” (2016).

What is called inhibition is the change of the read-out against control, counted positive when it falls.

Each structure is given as a SMILES string.

Common to all, as to type: functional
Assay [1] concerns the target Solute carrier family 2, facilitated glucose transporter member 1 (Homo sapiens) (UniProt P11166). The assay can be described thus: ST_JUDE_LEISH: Cytotoxicity at 2uM final concentration against transgenic Leishmania Mexicana promastigotes LmGLUT1 that are glucose transport deficient and complemented with the human glucose transporter GLUT1. Activity is measured by DNA content using SYBR green in vitro.

The target of assay [2] is Hexose transporter 1 (Plasmodium falciparum) (UniProt O97467). The assay can be described thus: ST_JUDE_LEISH: Cytotoxicity at 2uM final concentration against transgenic Leishmania Mexicana promastigotes LmPfHT that are glucose transport deficient and complemented with the Plasmodium falciparum hexose transporter. Activity is measured by DNA content using SYBR green in vitro.

Assay [3] concerns the target Glucose transporter (Leishmania mexicana) (UniProt O61059). The assay can be described thus: ST_JUDE_LEISH: Cytotoxicity at 2uM final concentration against transgenic Leishmania Mexicana promastigotes LmGT2 that are glucose transport deficient and complemented with the L. Mexicana glucose transporter 2. Activity is measured by DNA content using SYBR green in vitro.

Sequence of Solute carrier family 2, facilitated glucose transporter member 1 (Homo sapiens) (P11166 whole entry): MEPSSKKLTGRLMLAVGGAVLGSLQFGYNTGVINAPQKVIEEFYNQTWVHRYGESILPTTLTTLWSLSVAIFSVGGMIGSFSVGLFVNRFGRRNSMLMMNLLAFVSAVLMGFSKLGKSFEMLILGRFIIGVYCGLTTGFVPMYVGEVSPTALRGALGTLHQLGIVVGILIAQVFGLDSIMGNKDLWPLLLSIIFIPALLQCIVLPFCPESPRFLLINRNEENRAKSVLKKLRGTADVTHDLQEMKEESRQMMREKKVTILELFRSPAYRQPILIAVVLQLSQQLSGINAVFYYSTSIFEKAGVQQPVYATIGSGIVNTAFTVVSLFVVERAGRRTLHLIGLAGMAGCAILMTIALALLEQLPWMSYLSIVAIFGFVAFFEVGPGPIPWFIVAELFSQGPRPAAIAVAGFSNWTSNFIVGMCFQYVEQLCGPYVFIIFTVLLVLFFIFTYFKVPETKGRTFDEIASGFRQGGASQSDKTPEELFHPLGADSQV

As to `COc1cc(OC)nc(-c2cccc(NC(=O)c3ccc4c(=O)n(CCN5CCCCC5)cnc4c3)c2)n1`, the figures for the inhibition in assay [1], in assay [2] and in assay [3] were 11.9%, 9.45% and 7.35%, respectively.

Take `O=C(NC1CCN(c2ccnc3cc(Cl)ccc23)C1)c1cccc(F)c1` (stereo not given): the inhibition came out at 0.95% in assay [1], 1.46% in assay [2] and 1.42% in assay [3].

On to `COc1ccc2[nH]ccc(=NN=Cc3cccc(F)c3)c2c1`, for which the figures for the inhibition in assay [1], in assay [2] and in assay [3] were 1.01%, 2.87% and 0.07%, respectively.

Regarding `O=C(Nc1cccc(CN2CCCN(Cc3cccc(O)c3)CC2)c1)c1ccc(Cl)c(Cl)c1`, the inhibition came to 13.9% in assay [1], 12.1% in assay [2] and 13.8% in assay [3].

Regarding `O=C(NCCCCN1CCN(c2cccc(Cl)c2Cl)CC1)c1ccc2c(c1)CCN(C1CCC1)CC2`, the results for the inhibition in assay [1], in assay [2] and in assay [3] were 1.09%, -1.47% and -0.46%, respectively.

In the case of `CC(C)c1ccc(NC(=O)c2ccc(C(=O)NC3CCN(CC4CCCCC4)C3)cc2)cc1` (stereo not given), the inhibition came to 3.72% in assay [1], 4.18% in assay [2] and 3.15% in assay [3].

As for `O=C(Nc1ccsc1)Nc1cccc(-c2ccc(-c3nc4cc(C(F)(F)F)ccc4[nH]3)cc2)c1`, the inhibition was determined as 6.66% in assay [1], 6.27% in assay [2] and 7.95% in assay [3].

Consider `O=S(=O)(NCCN1CCCC1)c1cccc(-c2ccc(CNCc3ccccc3)cc2)c1`, for which the inhibition in assay [1] was found to be 5.11%; in assay [2], 2.05%; in assay [3], 2.83%.

Take `CCCC(CNCc1ccc(Cl)c(C(F)(F)F)c1)CNc1nc2cnccc2[nH]1` (stereo not given): the inhibition in assay [1] came out at 13.5%; in assay [2], 11.9%; in assay [3], 8.76%.

As to `O=C(c1ccccc1[N+](=O)[O-])N(Cc1ccccc1)c1ccccn1`, the figures for the inhibition in assay [1], in assay [2] and in assay [3] were 4.59%, 4.79% and 6.57%, respectively.

For `Cc1ccccc1C1CCN(c2ncc(C(=O)Nc3ccccc3)cc2Cl)CC1`, the values for the inhibition in assay [1], in assay [2] and in assay [3] were 0.8%, 0.4% and -6.29%, respectively.

As for `FC(F)(F)c1ccc2[nH]c(-c3cccc(-c4ccc(CNCc5ccccc5)cc4)c3)nc2c1`, the inhibition was -0.08% in assay [1], -1.13% in assay [2] and -0.47% in assay [3].

As for `COc1ccc(OC)c(-c2ccc(=O)n(CC(=O)Nc3cccc4ccccc34)n2)c1`, the results for the inhibition in assay [1], in assay [2] and in assay [3] were 12.4%, 11.6% and 6.44%, respectively.

Take `FC(F)(F)c1cc(C(F)(F)F)c2cc(CNCCCNc3nc4ccccc4[nH]3)[nH]c2c1`: the figures for the inhibition in assay [1], in assay [2] and in assay [3] were -1.02%, 0.32% and -1.92%, respectively.

For `Cc1c(Cl)cccc1S(=O)(=O)N1CCCCC(c2ccc(C(F)(F)F)cc2)=N1`, the inhibition in assay [1] is 0.39%; in assay [2] it was 3.08%; in assay [3] it was -0.52%.

As for `CC(C)(CN1CCCC1)CN(Cc1ccc(-c2ccc(C(F)(F)F)cc2)cc1)C(=O)Cn1c(CCc2cccc(F)c2F)nc(=O)c2ccccc21`, the inhibition in assay [1] was determined as 10.3%; in assay [2], 8.05%; in assay [3] it was 8.96%.

For `Cc1ccccc1C1CCN(C2CCC(NC(=O)/C=C/c3cccc(Cl)c3F)CC2)CC1` (stereo not given), the inhibition in assay [1] was 3.45%; in assay [2], 1.79%; in assay [3] it was 1.85%.

Take `COc1ccc(-c2cccc(NC(=O)c3ccc(Cl)cc3)c2)cc1CN1CCCC1`: the values for the inhibition in assay [1], in assay [2] and in assay [3] were 11.3%, 9.27% and 5.55%, respectively.

With `CNC(=N)c1ccc(NC(=O)Nc2ccc(C(=N)NC)cc2)cc1`, the inhibition in assay [1] was 4.64%; in assay [2] it was 1.88%; in assay [3], 3.62%.

As for `Oc1ccc(CCCNc2nc(NCc3cccc4ccccc34)nc(N3CCCNCC3)n2)cc1`, the inhibition in assay [1] is -0.67%; in assay [2], -0.2%; in assay [3], 1.52%.

For the compound `COc1cc(OC)c(NC(=O)C2c3ccccc3C(=O)N(CC(C)C)C2c2cccs2)cc1Cl` (stereo not given), the figures for the inhibition in assay [1], in assay [2] and in assay [3] were -4.11%, 2.33% and 5.96%, respectively.

Consider `CS(=O)(=O)CCNC(=O)c1ccc(-c2cc3c(Nc4ccc5c(cnn5Cc5ccccc5)c4)ncnc3cn2)o1`, for which the inhibition in assay [1] turned out to be 3.86%; in assay [2], 3.93%; in assay [3], 4.93%.

As to `Cc1cc(NC(=O)c2ccsc2)ccc1OC1CCN(Cc2ccc(F)cc2)CC1`, the figures for the inhibition in assay [1], in assay [2] and in assay [3] were -0.33%, 2.48% and 1.6%, respectively.

As for `CCCCN(CCCC)C(=O)CC(O)c1cc2c(Cl)cc(Cl)cc2c2cc(C(F)(F)F)ccc12` (stereo not given), the inhibition in assay [1] stood at 1.87%; in assay [2], 1.18%; in assay [3], 2.43%.

For the compound `CN(C)c1cccc2c1nc(-c1ccco1)n2CC1CCCN1` (stereo not given), the figures for the inhibition in assay [1], in assay [2] and in assay [3] were -1.97%, -3.51% and -0.52%, respectively.
